# Reference: publication PMC7862700, “An all-to-all approach to the identification of sequence-specific readers for epigenetic DNA modifications on cytosine”
# Columns and labels:
# Assay in all cases: DAPPL (digital affinity profiling via proximity ligation, sequencing); 10 mM Tris-HCl pH 7.5, 50 mM NaCl, 1 mM DTT, 4% glycerol, room temperature, 30 min; GST-TFs on glutathione beads, 16-mer random dsDNA library, 0.1% formaldehyde crosslink after washing; high values mean tight binding
# [1] = target: T1, FLI1 (Homo sapiens, UniProt Q01543 1-452); conditions: protein: recombinant; tags: N-terminal GST; dsDNA, one strand shown
# T1 sequence: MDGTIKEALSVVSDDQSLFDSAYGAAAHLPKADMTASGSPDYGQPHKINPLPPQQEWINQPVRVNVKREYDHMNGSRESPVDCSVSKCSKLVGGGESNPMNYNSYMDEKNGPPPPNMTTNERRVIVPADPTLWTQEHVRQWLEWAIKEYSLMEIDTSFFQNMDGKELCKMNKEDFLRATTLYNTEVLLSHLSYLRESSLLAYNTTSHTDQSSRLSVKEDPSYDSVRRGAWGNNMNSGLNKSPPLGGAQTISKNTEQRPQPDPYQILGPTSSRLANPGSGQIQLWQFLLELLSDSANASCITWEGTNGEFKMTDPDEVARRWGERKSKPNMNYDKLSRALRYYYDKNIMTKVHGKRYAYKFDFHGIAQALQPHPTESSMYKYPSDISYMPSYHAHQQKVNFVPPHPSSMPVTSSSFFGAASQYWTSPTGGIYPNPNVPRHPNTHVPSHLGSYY
# In short: (§1)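 GST fusions of human transcription factors were expressed in yeast and captured with glutathione beads. Once given DNA barcodes and pooled alongside a tag-only sample, they were incubated for 30 min at room temperature with 200 nmole of a random double-stranded 16-mer DNA library in Tris/NaCl/DTT/glycerol buffer, then washed, crosslinked (0.1% formaldehyde), proximity-ligated, PCR-amplified and sequenced on an Illumina NextSeq500. The binding signal of each hexamer is its read frequency for a factor divided by its frequency for the tag-only sample.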
# [2] = target: T2, ELK1 (Homo sapiens, UniProt P19419 1-428); conditions: protein: recombinant; tags: N-terminal GST; dsDNA, one strand shown
# T2 sequence: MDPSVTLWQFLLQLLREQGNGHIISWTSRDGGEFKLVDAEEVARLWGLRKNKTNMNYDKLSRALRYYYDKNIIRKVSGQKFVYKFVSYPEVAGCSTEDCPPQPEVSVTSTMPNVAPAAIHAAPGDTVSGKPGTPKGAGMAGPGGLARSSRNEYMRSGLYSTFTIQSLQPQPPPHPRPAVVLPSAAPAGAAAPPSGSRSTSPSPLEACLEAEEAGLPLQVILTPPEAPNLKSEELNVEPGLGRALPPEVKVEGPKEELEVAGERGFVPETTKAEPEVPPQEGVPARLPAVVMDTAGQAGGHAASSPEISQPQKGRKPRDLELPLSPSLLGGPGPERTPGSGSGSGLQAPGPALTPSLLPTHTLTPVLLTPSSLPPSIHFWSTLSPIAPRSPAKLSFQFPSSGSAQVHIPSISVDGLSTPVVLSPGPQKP
# In short: as §1
# [3] = target: T3, GABPA (Homo sapiens, UniProt Q06546 1-454); conditions: protein: recombinant; tags: N-terminal GST; dsDNA, one strand shown
# T3 sequence: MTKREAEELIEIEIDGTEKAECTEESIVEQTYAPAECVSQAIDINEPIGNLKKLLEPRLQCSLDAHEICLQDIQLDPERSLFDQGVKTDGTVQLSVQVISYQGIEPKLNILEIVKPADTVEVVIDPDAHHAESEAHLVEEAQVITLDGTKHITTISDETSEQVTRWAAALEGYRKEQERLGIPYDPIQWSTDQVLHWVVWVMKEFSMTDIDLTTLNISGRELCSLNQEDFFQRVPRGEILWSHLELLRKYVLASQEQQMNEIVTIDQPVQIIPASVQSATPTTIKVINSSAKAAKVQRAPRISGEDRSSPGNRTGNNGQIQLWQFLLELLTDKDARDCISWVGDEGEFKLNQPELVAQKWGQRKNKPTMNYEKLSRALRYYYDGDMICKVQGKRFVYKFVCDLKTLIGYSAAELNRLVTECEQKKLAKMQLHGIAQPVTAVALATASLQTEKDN
# In short: as §1
# [4] = target: T4, ERG (Homo sapiens, UniProt P11308 1-479); conditions: protein: recombinant; tags: N-terminal GST; dsDNA, one strand shown
# T4 sequence: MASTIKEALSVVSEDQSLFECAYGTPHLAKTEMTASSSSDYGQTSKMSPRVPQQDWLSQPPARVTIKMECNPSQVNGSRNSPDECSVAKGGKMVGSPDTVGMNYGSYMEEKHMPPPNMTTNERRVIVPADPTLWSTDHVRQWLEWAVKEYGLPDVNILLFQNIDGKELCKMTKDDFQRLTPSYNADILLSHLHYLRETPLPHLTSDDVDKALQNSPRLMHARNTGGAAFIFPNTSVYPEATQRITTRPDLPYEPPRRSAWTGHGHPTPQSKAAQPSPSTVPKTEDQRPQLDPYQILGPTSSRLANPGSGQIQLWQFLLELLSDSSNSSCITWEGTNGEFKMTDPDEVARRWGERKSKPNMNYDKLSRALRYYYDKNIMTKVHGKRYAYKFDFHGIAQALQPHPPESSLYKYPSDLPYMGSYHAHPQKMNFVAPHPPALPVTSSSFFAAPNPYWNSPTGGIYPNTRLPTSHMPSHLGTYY
# In short: as §1
# [5] = target: ELF1 (Homo sapiens, UniProt P32519 1-619); conditions: protein: recombinant; tags: N-terminal GST; dsDNA, one strand shown
# ELF1, sequence (P32519 whole entry): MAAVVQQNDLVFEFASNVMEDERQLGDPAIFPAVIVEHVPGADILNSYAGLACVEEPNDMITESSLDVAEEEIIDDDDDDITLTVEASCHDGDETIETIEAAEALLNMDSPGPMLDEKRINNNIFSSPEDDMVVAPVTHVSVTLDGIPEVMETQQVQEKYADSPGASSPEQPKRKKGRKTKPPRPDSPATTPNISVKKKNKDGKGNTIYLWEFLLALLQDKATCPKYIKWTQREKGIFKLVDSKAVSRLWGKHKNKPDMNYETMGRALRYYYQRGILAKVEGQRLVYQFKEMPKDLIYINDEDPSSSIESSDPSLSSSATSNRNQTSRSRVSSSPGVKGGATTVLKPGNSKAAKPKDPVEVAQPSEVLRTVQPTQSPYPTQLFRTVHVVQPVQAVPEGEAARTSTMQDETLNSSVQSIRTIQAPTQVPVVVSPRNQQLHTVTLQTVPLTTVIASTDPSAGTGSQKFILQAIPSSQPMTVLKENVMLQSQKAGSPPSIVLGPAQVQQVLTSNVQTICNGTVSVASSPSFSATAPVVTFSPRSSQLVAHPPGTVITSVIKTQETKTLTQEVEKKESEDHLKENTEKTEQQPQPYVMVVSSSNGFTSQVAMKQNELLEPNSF
# In short: as §1
# [6] = target: T5, EHF (Homo sapiens, UniProt Q9NZC4 1-300); conditions: protein: recombinant; tags: N-terminal GST; dsDNA, one strand shown
# T5 sequence: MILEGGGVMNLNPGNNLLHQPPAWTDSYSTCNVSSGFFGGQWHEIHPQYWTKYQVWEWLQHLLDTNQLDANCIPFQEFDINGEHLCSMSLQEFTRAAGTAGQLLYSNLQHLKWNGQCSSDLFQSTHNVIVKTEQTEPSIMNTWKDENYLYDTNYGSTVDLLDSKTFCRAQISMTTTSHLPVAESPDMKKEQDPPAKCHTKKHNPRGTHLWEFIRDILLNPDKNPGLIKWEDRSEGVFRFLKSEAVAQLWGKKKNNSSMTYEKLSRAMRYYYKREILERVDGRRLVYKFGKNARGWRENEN
# In short: as §1
# [7] = target: SPI1 (Homo sapiens, UniProt P17947 1-270); conditions: protein: recombinant; tags: N-terminal GST; dsDNA, one strand shown
# In short: as §1
# [8] = target: SPIB (Homo sapiens, UniProt Q01892 1-262); conditions: protein: recombinant; tags: N-terminal GST; dsDNA, one strand shown
# SPIB, sequence (Q01892 whole entry): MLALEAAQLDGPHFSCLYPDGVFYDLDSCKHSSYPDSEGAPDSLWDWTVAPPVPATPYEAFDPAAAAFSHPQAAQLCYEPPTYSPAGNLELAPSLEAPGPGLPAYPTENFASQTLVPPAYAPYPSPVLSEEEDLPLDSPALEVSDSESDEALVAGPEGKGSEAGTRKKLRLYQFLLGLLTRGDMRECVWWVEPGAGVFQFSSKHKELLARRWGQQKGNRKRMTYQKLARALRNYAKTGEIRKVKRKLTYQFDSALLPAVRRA
# In short: as §1
# [9] = target: T6, ELK3 (Homo sapiens, UniProt P41970 1-407); conditions: protein: recombinant; tags: N-terminal GST; dsDNA, one strand shown
# T6 sequence: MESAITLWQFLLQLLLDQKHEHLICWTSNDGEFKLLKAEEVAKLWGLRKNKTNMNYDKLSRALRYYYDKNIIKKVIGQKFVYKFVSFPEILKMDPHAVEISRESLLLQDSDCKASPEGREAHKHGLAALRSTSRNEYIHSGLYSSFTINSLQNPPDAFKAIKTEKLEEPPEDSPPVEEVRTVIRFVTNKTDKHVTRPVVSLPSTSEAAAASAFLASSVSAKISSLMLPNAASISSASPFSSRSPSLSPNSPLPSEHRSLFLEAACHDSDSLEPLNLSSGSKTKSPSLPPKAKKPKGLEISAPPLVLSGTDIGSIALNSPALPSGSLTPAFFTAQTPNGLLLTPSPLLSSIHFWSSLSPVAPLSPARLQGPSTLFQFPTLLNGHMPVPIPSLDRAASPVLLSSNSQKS
# In short: as §1
# [10] = target: T7, FEV (Homo sapiens, UniProt Q99581 1-238); conditions: protein: recombinant; tags: N-terminal GST; dsDNA, one strand shown
# T7 sequence: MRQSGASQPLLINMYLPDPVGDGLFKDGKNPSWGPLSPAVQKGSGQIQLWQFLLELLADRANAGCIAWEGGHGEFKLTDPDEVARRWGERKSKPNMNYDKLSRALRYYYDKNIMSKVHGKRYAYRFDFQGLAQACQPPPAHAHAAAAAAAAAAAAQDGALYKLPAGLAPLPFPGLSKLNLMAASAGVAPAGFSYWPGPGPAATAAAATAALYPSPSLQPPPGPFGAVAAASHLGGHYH
# In short: as §1
# [11] = target: ETV5 (Homo sapiens, UniProt P41161 1-510); conditions: protein: recombinant; tags: N-terminal GST; dsDNA, one strand shown
# ETV5, sequence (P41161 whole entry): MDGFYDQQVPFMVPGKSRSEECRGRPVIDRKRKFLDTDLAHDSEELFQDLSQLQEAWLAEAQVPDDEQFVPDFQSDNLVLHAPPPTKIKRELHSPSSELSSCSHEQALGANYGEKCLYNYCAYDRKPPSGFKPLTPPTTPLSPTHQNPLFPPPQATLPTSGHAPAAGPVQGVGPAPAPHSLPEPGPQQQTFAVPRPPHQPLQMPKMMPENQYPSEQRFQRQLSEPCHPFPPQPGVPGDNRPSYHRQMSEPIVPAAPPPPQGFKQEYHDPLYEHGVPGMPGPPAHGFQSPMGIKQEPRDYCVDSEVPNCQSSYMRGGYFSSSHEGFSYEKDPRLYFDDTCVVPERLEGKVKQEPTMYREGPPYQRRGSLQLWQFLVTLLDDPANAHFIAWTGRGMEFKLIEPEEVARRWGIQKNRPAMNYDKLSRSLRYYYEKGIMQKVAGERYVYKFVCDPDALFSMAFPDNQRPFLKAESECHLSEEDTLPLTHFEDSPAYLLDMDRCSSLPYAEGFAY
# In short: as §1
# [12] = target: HSF1 (Homo sapiens, UniProt Q00613 1-529); conditions: protein: recombinant; tags: N-terminal GST; chain copies: 3; dsDNA, one strand shown
# HSF1, sequence (Q00613 whole entry): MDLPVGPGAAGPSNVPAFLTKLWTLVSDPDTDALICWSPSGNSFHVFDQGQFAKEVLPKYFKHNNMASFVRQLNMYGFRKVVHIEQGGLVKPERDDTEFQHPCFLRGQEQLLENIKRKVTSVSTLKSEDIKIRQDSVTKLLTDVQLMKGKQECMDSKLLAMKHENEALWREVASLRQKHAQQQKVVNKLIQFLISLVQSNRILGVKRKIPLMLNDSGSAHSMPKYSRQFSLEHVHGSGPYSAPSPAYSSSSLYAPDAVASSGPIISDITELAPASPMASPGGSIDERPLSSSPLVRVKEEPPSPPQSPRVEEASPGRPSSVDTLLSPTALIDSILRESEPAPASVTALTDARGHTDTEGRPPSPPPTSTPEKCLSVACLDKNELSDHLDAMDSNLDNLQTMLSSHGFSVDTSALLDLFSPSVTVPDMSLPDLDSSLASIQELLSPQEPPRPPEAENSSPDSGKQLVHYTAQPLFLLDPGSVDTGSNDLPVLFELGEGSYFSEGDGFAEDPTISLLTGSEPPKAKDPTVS
# In short: as §1
# [13] = target: T8, SPIC (Homo sapiens, UniProt Q8N5J4 1-248); conditions: protein: recombinant; tags: N-terminal GST; dsDNA, one strand shown
# T8 sequence: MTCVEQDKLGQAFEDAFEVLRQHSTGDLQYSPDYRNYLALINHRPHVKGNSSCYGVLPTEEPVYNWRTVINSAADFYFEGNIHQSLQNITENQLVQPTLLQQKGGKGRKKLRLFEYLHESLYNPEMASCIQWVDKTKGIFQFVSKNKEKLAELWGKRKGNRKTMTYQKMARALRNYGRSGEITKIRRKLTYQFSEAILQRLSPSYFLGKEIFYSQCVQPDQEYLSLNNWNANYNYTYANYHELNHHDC
# In short: as §1
# [14] = target: ELF4 (Homo sapiens, UniProt Q99607 1-663); conditions: protein: recombinant; tags: N-terminal GST; dsDNA, one strand shown
# ELF4, sequence (Q99607 whole entry): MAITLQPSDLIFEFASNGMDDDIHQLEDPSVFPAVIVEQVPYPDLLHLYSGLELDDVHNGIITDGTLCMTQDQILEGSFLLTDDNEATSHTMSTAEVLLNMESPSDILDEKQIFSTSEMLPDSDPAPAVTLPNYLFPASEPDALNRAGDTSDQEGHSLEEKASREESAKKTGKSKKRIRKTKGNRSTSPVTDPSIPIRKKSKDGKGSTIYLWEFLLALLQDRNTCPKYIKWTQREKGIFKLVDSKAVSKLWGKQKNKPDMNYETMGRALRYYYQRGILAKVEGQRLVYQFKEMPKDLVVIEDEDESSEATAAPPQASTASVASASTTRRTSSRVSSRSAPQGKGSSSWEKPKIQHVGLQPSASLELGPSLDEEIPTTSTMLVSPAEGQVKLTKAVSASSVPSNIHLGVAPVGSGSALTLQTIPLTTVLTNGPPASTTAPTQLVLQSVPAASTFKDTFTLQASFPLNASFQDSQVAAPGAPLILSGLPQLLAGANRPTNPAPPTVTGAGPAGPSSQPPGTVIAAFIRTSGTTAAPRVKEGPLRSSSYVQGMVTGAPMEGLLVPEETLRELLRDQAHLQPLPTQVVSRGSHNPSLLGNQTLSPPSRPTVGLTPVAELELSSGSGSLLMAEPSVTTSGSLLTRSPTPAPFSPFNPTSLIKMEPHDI
# In short: as §1
# [15] = target: T9, ELK4 (Homo sapiens, UniProt P28324-2 1-405); conditions: protein: recombinant; tags: N-terminal GST; dsDNA, one strand shown
# T9 sequence: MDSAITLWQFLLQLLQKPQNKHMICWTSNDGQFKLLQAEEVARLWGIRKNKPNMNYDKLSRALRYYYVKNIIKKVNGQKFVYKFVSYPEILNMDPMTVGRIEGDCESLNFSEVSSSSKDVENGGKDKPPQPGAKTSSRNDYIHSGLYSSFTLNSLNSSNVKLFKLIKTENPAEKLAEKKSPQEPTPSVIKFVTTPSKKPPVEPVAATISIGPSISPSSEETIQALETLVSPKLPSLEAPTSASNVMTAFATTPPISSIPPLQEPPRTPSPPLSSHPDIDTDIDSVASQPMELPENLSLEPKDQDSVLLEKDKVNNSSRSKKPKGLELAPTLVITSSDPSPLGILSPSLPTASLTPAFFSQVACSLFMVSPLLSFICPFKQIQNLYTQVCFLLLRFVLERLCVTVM
# In short: as §1
# [16] = target: T10, ETV2 (Homo sapiens, UniProt O00321 1-342); conditions: protein: recombinant; tags: N-terminal GST; dsDNA, one strand shown
# T10 sequence: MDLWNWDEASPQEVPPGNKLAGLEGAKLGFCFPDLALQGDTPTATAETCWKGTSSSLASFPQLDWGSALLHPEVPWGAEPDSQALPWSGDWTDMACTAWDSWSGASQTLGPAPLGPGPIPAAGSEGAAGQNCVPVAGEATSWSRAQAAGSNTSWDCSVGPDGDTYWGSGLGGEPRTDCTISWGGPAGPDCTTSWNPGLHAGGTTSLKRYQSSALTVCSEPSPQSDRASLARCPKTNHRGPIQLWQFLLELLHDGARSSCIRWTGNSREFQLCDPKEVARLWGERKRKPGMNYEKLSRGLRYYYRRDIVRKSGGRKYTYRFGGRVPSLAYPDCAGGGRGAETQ
# In short: as §1
# [17] = target: T11, ELF3 (Homo sapiens, UniProt P78545 1-371); conditions: protein: recombinant; tags: N-terminal GST; dsDNA, one strand shown
# T11 sequence: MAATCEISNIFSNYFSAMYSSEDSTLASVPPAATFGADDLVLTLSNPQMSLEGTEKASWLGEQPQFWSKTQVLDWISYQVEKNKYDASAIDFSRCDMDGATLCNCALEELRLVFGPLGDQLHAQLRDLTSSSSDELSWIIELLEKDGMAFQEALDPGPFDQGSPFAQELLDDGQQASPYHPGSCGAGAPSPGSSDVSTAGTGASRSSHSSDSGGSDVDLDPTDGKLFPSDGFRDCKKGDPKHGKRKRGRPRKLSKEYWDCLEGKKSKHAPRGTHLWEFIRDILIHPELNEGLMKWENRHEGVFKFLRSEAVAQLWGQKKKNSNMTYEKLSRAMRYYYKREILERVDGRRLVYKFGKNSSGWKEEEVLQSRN
# In short: as §1
# [18] = target: CRX (Homo sapiens, UniProt O43186 1-299); conditions: protein: recombinant; tags: N-terminal GST; dsDNA, one strand shown
# CRX, sequence (O43186 whole entry): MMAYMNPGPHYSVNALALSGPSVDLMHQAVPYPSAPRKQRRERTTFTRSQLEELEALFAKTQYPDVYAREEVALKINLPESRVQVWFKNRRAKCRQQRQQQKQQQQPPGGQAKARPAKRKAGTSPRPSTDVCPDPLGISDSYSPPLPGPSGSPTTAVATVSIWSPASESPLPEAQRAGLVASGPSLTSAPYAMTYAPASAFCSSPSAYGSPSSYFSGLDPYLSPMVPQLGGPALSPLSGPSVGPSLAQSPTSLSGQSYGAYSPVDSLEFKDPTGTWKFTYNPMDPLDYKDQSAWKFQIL
# In short: as §1
# [19] = target: ETV1 (Homo sapiens, UniProt P50549 1-477); conditions: protein: recombinant; tags: N-terminal GST; dsDNA, one strand shown
# ETV1, sequence (P50549 whole entry): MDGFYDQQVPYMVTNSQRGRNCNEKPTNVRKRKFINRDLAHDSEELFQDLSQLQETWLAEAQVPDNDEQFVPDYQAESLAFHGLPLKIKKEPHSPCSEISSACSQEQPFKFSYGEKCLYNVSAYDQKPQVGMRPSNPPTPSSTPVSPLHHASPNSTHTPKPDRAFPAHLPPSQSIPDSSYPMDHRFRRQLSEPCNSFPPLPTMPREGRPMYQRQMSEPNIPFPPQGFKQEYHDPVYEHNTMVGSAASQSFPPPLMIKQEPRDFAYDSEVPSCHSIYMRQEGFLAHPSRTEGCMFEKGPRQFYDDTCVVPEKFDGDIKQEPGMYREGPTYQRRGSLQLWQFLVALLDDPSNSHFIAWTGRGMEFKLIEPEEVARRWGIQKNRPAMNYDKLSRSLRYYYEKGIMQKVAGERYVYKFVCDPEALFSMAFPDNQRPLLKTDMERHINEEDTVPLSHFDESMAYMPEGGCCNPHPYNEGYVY
# In short: as §1
sequence,measurement,setting,value
ATGCGC,binding signal,[1],"1.15 fold enrichment (6-mer frequency, TF over GST control)"
same,binding signal,[2],"1.18 fold enrichment (6-mer frequency, TF over GST control)"
same,binding signal,[3],"1.18 fold enrichment (6-mer frequency, TF over GST control)"
same,binding signal,[4],"1.18 fold enrichment (6-mer frequency, TF over GST control)"
same,binding signal,[5],"1.1 fold enrichment (6-mer frequency, TF over GST control)"
same,binding signal,[6],"1.17 fold enrichment (6-mer frequency, TF over GST control)"
same,binding signal,[7],"1.11 fold enrichment (6-mer frequency, TF over GST control)"
same,binding signal,[8],"1.21 fold enrichment (6-mer frequency, TF over GST control)"
same,binding signal,[9],"1.08 fold enrichment (6-mer frequency, TF over GST control)"
same,binding signal,[10],"1.17 fold enrichment (6-mer frequency, TF over GST control)"
same,binding signal,[11],"1.07 fold enrichment (6-mer frequency, TF over GST control)"
same,binding signal,[12],"1.27 fold enrichment (6-mer frequency, TF over GST control)"
same,binding signal,[13],"1.13 fold enrichment (6-mer frequency, TF over GST control)"
same,binding signal,[14],"1.22 fold enrichment (6-mer frequency, TF over GST control)"
same,binding signal,[15],"1.28 fold enrichment (6-mer frequency, TF over GST control)"
same,binding signal,[16],"1.1 fold enrichment (6-mer frequency, TF over GST control)"
same,binding signal,[17],"1.1 fold enrichment (6-mer frequency, TF over GST control)"
same,binding signal,[18],"1.14 fold enrichment (6-mer frequency, TF over GST control)"
same,binding signal,[19],"1.16 fold enrichment (6-mer frequency, TF over GST control)"
